# Test results: PubChem BioAssay (NCATS)
# “And” between values parts separate entries of the source, which are not always exact repeats. Equal values may be shown once. Inconclusive results are not listed. A number with no mark means an inactive call. The source made the active and inactive calls.
# Test: qHTS assay for small molecule agonists of the antioxidant response element (ARE) signaling pathway (AID 651741; active = well fitted activation curve with a large enough effect in the signal ratio; the % refers to the signal ratio; also: potency is read from the fitted curve at half-maximal effect; as to activation: % of control where 0% means no effect)
# Conditions: HepG2 ARE-bla reporter, beta-lactamase FRET ratio, 16 h; series mostly up to 96 µM; activation: at the top concentration
# Summary of the method: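 Stably integrated ARE-beta-lactamase reporter HepG2 cells; 16 h compound incubation, 37 C; LiveBLAzer FRET substrate 2 h at room temperature; fluorescence intensity.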
Structure (SMILES),Potency,activation [%]
CN(C)c1ccc(N=NS(=O)(=O)O)cc1,37.6 µM (active) and 24.3 µM (active),
NCCO,,10.4
Nc1ccc(O)c([N+](=O)[O-])c1,26.6 µM (active) and 24.3 µM (active),
O=C(O)[C@H](O)[C@@H](O)[C@H](O)[C@H](O)CO,,0.169
CN1[C@@H]2CC[C@H]1CC(OC(=O)C(CO)c1ccccc1)C2 (stereo not given in full),,-0.421
Nc1ccc(O)c(C(=O)O)c1,inactive,
Nc1nc2ccc([N+](=O)[O-])cc2s1,66.8 µM (active),
S=c1[nH]c2ccccc2s1,37.6 µM (active) and 27.3 µM (active),
c1ccc2sc(SSc3nc4ccccc4s3)nc2c1,26.6 µM (active),
N=C1N=C(N)c2cc3ccccc3cc21,16.8 µM (active),
CCCCCCCCCCCCCCCCCC(=O)O,inactive,
CC(C)NCC(O)COc1cccc2ccccc12 (stereo not given),inactive,
O=c1cc(-c2ccccc2)oc2ccccc12,4.61 µM (active) and 5.45 µM (active),
Nc1cc(-c2ccncc2)c[nH]c1=O,,-8.71
COc1cc(/C=C/C(=O)CC(=O)/C=C/c2ccc(O)c(OC)c2)ccc1O,25.9 µM (active),
O=C(Nc1ccccc1)c1cc([N+](=O)[O-])ccc1Cl,1.22 µM (active),

# Test: qHTS assay for small molecule activators of the p53 signaling pathway (AID 651743; active = well fitted activation curve with a large enough effect in the signal ratio, not every such curve was filed as active; the % refers to the signal ratio; also: potency is read from the fitted curve at half-maximal effect; as to activation: % of control where 0% means no effect)
# Conditions: HCT-116 p53RE-bla, beta-lactamase FRET ratio, 16 h; activation: stronger effect = higher value
# Summary of the method: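 Following 16 hours of compound exposure at 37 C, HCT-116 cells bearing the p53RE-bla reporter were loaded with LiveBLAzer B/G FRET substrate for 2 hours at room temperature and fluorescence intensity was recorded.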
Structure (SMILES),activation,Potency
O=C(O)c1cc(O)c(O)c(O)c1,-4.32%,
CN(C)c1ccc(N=NS(=O)(=O)O)cc1,-1.59% and 15.3%,
COc1cc(CNC(=O)CCCC/C=C/C(C)C)ccc1O,-1.8% and -5.67%,
O=C(O)c1ccccc1Nc1cccc(C(F)(F)F)c1,3.61%,
Nc1ccc([N+](=O)[O-])cc1O,-1.9% and 0.18%,
NCCO,-4.3%,
CC1(C)S[C@@H]2[C@H](NC(=O)[C@H](N)c3ccccc3)C(=O)N2[C@H]1C(=O)O,1.65%,
O=C(O)/C=C\C(=O)O,-1.58%,
Nc1ccc(O)c(C(=O)O)c1,0.238% and -1.06%,
C#C[C@]1(O)CC[C@H]2[C@@H]3CCc4cc(O)ccc4[C@H]3CC[C@@]21C,11.3% and 11.7%,
S=c1[nH]c2ccccc2s1,-3.47% and -2.03%,
c1ccc2sc(SSc3nc4ccccc4s3)nc2c1,1.84% and -0.504%,
CCCCCCCCCCCCCCCC(=O)OC(C)C,-1.99%,
N=C1N=C(N)c2cc3ccccc3cc21,,35.5 µM (active)
CCCCCCCCCCCCCCCCCC(=O)O,2.31% and -5.31% and -1.74%,
CC(C)NCC(O)COc1cccc2ccccc12 (stereo not given),-4.3% and -0.33%,
Nc1cc(-c2ccncc2)c[nH]c1=O,-0.79%,
C=CCCCCCCCCC(=O)O,-2.56%,
CN(C)CCC(c1ccc(Cl)cc1)c1ccccn1 (stereo not given),-2.38%,
COc1cc(/C=C/C(=O)CC(=O)/C=C/c2ccc(O)c(OC)c2)ccc1O,,31.6 µM (active)
O=C1CN(/N=C/c2ccc([N+](=O)[O-])o2)C(=O)N1,5.55%,
Oc1ccccc1O,25.3%,
CCCOC(=O)c1ccc(O)cc1,-1.88% and -2.94% and -1.35%,
O=C(Nc1ccccc1)c1cc([N+](=O)[O-])ccc1Cl,4.29%,

# Test: qHTS assay for small molecule activators of the nuclear factor-kappa B (NF-kB) signaling pathway (AID 651749; active = well fitted activation curve with a large enough effect in the signal ratio; the % refers to the signal ratio; also: % of control where 0% means no effect)
# Conditions: NF-kB-bla ME-180 cells, beta-lactamase FRET ratio, 16 h; stronger effect = higher value
# Summary of the method: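 In this qHTS format, compounds acting as activators increase NF-kB-driven beta-lactamase in ME-180 cells, measured as disrupted FRET after 16 hr exposure at 37C and 5% CO2.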
row,Structure (SMILES),activation
1,O=C(O)c1cc(O)c(O)c(O)c1,-0.583%
2,COc1cc(CNC(=O)CCCC/C=C/C(C)C)ccc1O,0.091% and 0.703%
3,O=C(O)c1ccccc1Nc1cccc(C(F)(F)F)c1,-0.0531%
4,Nc1ccc([N+](=O)[O-])cc1O,0.687% and -0.798%
5,Nc1ccc(O)c([N+](=O)[O-])c1,-0.599% and -0.904%
6,O=C(O)/C=C\C(=O)O,-0.21%
7,O=C(O)[C@H](O)[C@@H](O)[C@H](O)[C@H](O)CO,-5.45%
8,Nc1ccc(O)c(C(=O)O)c1,-0.163% and 0.962%
9,Nc1nc2ccc([N+](=O)[O-])cc2s1,-0.326%
10,C#C[C@]1(O)CC[C@H]2[C@@H]3CCc4cc(O)ccc4[C@H]3CC[C@@]21C,2.58% and -0.453%
11,c1cnc2c(c1)ccc1cccnc12,1.8%
12,c1ccc2sc(SSc3nc4ccccc4s3)nc2c1,3.06% and 1.84%
13,CCCCCCCCCCCCCCCC(=O)OC(C)C,0.837%
14,O=C(OCc1ccccc1)c1ccccc1,0.212%
15,CCCCCCCCCCCCCCCCCC(=O)O,-1.37% and -0.0787%
16,CC(C)NCC(O)COc1cccc2ccccc12 (stereo not given),-0.327% and 0.291%
17,O=c1cc(-c2ccccc2)oc2ccccc12,-0.929% and -1.54%
18,Nc1cc(-c2ccncc2)c[nH]c1=O,-2.44%
19,C=CCCCCCCCCC(=O)O,-1.28%
20,CN(C)CCC(c1ccc(Cl)cc1)c1ccccn1 (stereo not given),-0.341%
